Screening data from PubChem BioAssay.
Only some compounds are listed: those with a hit (about 1.6% of all), similar ones and a draw of the others.
CCHF vOTU inh: blocks the CCHF virus ovarian tumor domain protease | 370,000 compounds, 0.55% hits | CCHFV vOTU protease, Pep-AMC fluorescence | inhibition, % at 11.5 µM; in the data active = inhibition above about 30%; note: 0% = vehicle wells with enzyme and 100% = no enzyme wells
Mtb hypoxia inh: inhibitors of hypoxia-regulated fluorescent reporter in Mycobacterium tuberculosis | 300,000 compounds, 0.1% hits | M. tuberculosis hypoxia-regulated fluorescent reporter, fluorescence | fluorescence inhibition, % (concentration not given with the values); in the data active = fluorescence inhibition mostly above about 23%, no sharp cut-off; inactive = mostly below about 17%
RecA splice inh: Mtb RecA intein splicing inhibition | cell-free RecA intein splicing, fluorescence | inhibition, % (concentration not given with the values) | 290,000 compounds, 0.75% hits; in the data active = inhibition above about 30%;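 note: 0% = vehicle wells and 100% = reference inhibitor control wells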
Target sequence (P9WHJ3 whole entry, looked up, canonical isoform): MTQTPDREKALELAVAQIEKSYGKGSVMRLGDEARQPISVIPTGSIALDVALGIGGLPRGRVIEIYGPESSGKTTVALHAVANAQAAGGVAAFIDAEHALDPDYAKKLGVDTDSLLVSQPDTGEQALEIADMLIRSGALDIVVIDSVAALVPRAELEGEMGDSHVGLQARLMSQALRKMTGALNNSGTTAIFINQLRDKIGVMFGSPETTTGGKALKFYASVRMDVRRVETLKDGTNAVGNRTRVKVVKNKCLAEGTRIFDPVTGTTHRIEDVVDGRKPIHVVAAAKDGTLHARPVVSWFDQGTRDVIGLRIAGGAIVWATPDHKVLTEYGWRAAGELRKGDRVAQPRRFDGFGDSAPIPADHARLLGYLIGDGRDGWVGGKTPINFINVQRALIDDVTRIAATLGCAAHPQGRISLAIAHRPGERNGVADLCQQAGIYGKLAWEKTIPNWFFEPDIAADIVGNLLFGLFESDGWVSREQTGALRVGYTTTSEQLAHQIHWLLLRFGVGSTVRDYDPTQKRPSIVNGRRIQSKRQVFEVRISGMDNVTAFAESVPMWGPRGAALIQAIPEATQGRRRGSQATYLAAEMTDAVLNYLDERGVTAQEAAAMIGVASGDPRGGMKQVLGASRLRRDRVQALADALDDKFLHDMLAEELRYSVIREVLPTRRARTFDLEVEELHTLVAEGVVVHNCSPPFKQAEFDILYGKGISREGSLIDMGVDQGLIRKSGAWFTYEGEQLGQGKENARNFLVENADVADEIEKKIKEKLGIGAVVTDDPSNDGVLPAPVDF
RN4220 kill: kills Staphylococcus aureus RN4220; S. aureus RN4220 growth, OD600, 16 h; inhibition, % (no concentration beside the values); 330,000 compounds, 0.33% hits; AID 1259311; in the data active = inhibition above about 85%;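 note: plate controls were untreated cells for no effect and reference antibiotic for full effect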
BJeLR viability: BJeLR cell viability loss; BJeLR (HRASV12) viability, CellTiter-Glo ATP luminescence, 48 h; inhibition, % (no concentration beside the values); 300,000 compounds, 0.17% hits; in the data active = inhibition above about 50%
Sa ugtP lethal: growth inhibition of S. aureus ugtP deletion strain; growth inhibition, % (no concentration beside the values); 330,000 compounds, 0.54% hits; AID 1259309; S. aureus RN4220 ugtP deletion, OD600 growth, 16 h; in the data active = growth inhibition above about 68%;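 note: plate controls were untreated wells for no effect and antibiotic for full effect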
GFP chromo cs: counter-screen GFP chromophore formation inhibition. shares compounds with RecA splice inh. cell-free GFP chromophore formation, fluorescence. EC50, µM. 2,100 compounds, 83% hits. AID 434968; call rule not given here
Numbers without * were called inactive; / = no result shown.

SMILES	CCHF vOTU inh	Mtb hypoxia inh	RecA splice inh	RN4220 kill	BJeLR viability	Sa ugtP lethal	GFP chromo cs
CCC(=O)Nc1cc(SCCO)cc([N+](=O)[O-])c1	-13	-4	-3	-1	7	1	/
COc1ccc(OCCOc2ccc(S(=O)(=O)N3CCCC3)cc2[N+](=O)[O-])cc1	-6	6	/	-1	/	7	/
C#CCOCCOCCOCCNc1nc(N2CCOCC2)nc(N2CCN(C(=O)C(C)n3cc(CCCN=C(N)N)nn3)CC2)n1 (configuration not stated)	/	9	/	5	/	-4	/
Cc1ccc2[nH]c3c(c2c1)CCC3=O	-48	4	-1	11	-1	1	/
CC(=O)N1CCC2(CC1)C(C#N)=C(N)Oc1n[nH]c(C)c12	1	10	79*	4	-1	7	15*
O=c1[nH]cc(O)c(=O)[nH]1	-2	/	89*	2	-9	1	15*
Cc1ccc(N=Cc2ccc(N(C)C)cc2)cc1	10	/	7	2	14	-8	/
O=C1C(Cl)=C(NS(=O)(=O)c2ccc([N+](=O)[O-])cc2)C(=O)c2ccccc21	18	17	73*	24	-2	25	3.6*
C=C(C)C(=O)OC1CC(C)=CC(=O)C=C(C)C(O)C2OC(=O)C(=C)C12 (configuration not stated)	/	/	/	10	/	-4	/
COc1ccc(C(=O)Nc2ccc(NC(=O)C3CCCCC3)nc2)cc1	0	-7	2	-5	-14	15	/
Cc1cc(C(=O)Nc2cccc3c2OC(CN(C)CC2CC2)C(C)CN(C(C)CO)C3=O)n(C)n1 (configuration not stated)	/	8	/	5	/	-11	/
COC(=O)C1=C(c2ccc(F)cc2OCc2ccccc2)CC2CCC1N2C(=O)NC1CCN(Cc2ccccc2)CC1 (configuration not stated)	/	-11	/	-5	/	-1	/
Cc1nn(-c2cccc(Cl)c2)c2c1C(c1ccncc1)C(C#N)=C(N)O2 (configuration not stated)	20	11	57*	4	1	3	23*
CCOC(=O)C1=C(c2ccccc2)NC(N)=NC1c1ccc(OCc2ccc(Cl)cc2)c(OC)c1 (configuration not stated)	15	17	49*	99*	7	71	>12
CC1=NN(c2ccccc2)C(=O)/C1=C\c1cn(CCC#N)nc1-c1ccc(Cl)cc1	-2	/	37*	/	2	/	10*
CC(/C=N/NC(=O)Cc1cc(=O)[nH][nH]1)=C\c1ccccc1	-9	/	89*	/	1	/	6.7*
O=C(NNC(=O)c1ccc2ccccc2c1O)c1ccccc1Cl	23	/	35*	2	9	-19	>38
CCCCCCn1c(N2CCC(C(N)=O)CC2)nc2c1c(=O)n(C)c(=O)n2C	-4	/	47*	-1	-11	6	>38
COC(=O)[C@@H]1C[C@]2(OC(=O)c3ccccc3)C=CC(=O)C[C@@H]2N1C(=O)OCc1ccccc1	3	/	56*	/	-8	/	32*
Cc1[nH]nc2c1C1(CCN(C(=O)c3ccccc3)CC1)C(C#N)=C(N)O2	-13	2	79*	-1	-3	-4	13*
CN1CCN(C(=O)C2=CC(c3ccc(Br)cc3)CC(OCc3ccc(CO)cc3)O2)CC1 (configuration not stated)	/	6	/	-4	/	-2	/
COc1ccc(C=C(c2nc3ccccc3s2)c2nc3ccccc3s2)cc1O	-6	-1	60*	20	-17	14	>38
CC(N)=C(C#N)C(=O)COC(=O)c1cc(-c2cccc3ccccc23)nc2ccccc12	/	5	/	-2	/	-16	/
O=S(=O)(/C(=C/c1ccc(C(F)(F)F)cc1)c1nc2ccccc2[nH]1)c1ccccc1	6	4	64*	38	68*	11	10*
CC(=O)CC1c2ccccc2S(=O)(=O)N1C1CCCC1 (configuration not stated)	/	20	/	6	/	1	/
SMILES	CCHF vOTU inh	Mtb hypoxia inh	RecA splice inh	RN4220 kill	BJeLR viability	Sa ugtP lethal	GFP chromo cs
O=C1C=C(c2ccc(Cl)c(C(F)(F)F)c2)CC(c2ccc3c(c2)OCO3)C1 (configuration not stated)	/	3	/	-5	/	50	/
CCOC(=O)C/C(C)=N/NC(=O)COc1ccccc1C	-6	/	62*	/	-5	/	13*
NS(=O)(=O)c1ccc(N=Cc2c(O)c3ccccc3oc2=O)cc1	-1	/	37*	/	-6	/	>38
N#Cc1c(N2CCCC2)nc(N)c2c(N)nc(N3CCCC3)cc12	72*	7	58*	8	11	-23	0.24*
CN1CCN(c2nc(-c3ccccc3)cc(C(F)(F)F)n2)CC1	18	12	1	5	-5	28	/
CC(NC(=O)/C(C#N)=C/c1ccc([N+](=O)[O-])o1)c1ccccc1 (configuration not stated)	6	/	47*	/	-8	/	>38
COc1ccccc1N1CCN(N=Cc2cccnc2)CC1	/	-2	/	1	/	12	/
CC(=O)N(C)c1ccc(OCC(O)Cn2c(C)nc3ccccc32)cc1 (configuration not stated)	-6	4	0	3	5	0	/
C[C@]12NC(Cc3ccccc31)c1ccccc12	/	1	/	8	/	-4	/
C#CCOCCOCCOCCNc1nc(N2CCN(C(=O)C(Cc3cc4ccccc4[nH]3)n3cc(C(N)C(C)CC)nn3)CC2)nc(N2CCN(C(=O)C(C(C)CC)n3cc(C(N)CO)nn3)CC2)n1 (configuration not stated)	/	0	/	-3	/	0	/
O=C(Nc1cccc(F)c1)N1CCC(c2ccccc2)CC1	12	23	38*	5	0	1	>38
COC(=O)C1=C(c2cc3ccccc3o2)CC2CCC1N2C(=O)N1CCC(O)CC1 (configuration not stated)	/	9	/	5	/	0	/
CCOC(=O)C1C2COc3ccc(Br)cc3C2N2C(=O)N(c3cccc(F)c3)C(=O)[C@@]12C (some centres not stated)	/	1	/	11	/	2	/
COc1ccc(C=NNc2nnc(C)n2N)cc1OC	/	0	/	5	/	4	/
Cc1ccc(C)c(Sc2ccc(NC(=O)CCl)cc2)c1	-1	9	91*	25	1	-30	7*
COc1ccc(OC)c(C(c2c(C)[nH][nH]c2=O)c2c(C)[nH][nH]c2=O)c1	11	10	95*	3	-4	4	0.43*
COC1=CC(=O)OC(C=Cc2ccccc2)C1 (configuration not stated)	/	1	/	5	/	-1	/
Nc1ccc(N)c(C(=O)O)c1	/	/	57*	/	-6	/	9.7*
COCCN(C(=O)CCl)C(C(=O)NC1CCCCC1)c1ccccc1C (configuration not stated)	0	11	47*	4	11	4	26*
CC1COC(=O)C(Cc2ccc(F)cc2)CCC=CCC(CC(=O)N(CCO)Cc2ccccc2)C(=O)N1 (configuration not stated)	/	0	/	6	/	-9	/
